NSD2 HMT inh: inhibitors of human histone methyltransferase NSD2. 0.54% of 310,000 active. NSD2 peptide methylation, AlphaScreen, 120 min. O96028. inhibition, % at 12.5 µM. AID 743445; in the data active = inhibition above about 50%
CDK5 p35 inh: blocks human CDK5/p35 kinase activity; Q00535+Q15078; Recombinant CDK5/p35, ADP-Glo luminescence, 60 min; inhibition, % at 10 µM; 0.01% of 330,000 active; AID 488839;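 active = highest replicate inhibition of at least 50% and at least 75% of replicates reaching 50%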;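 note: plate controls were DMSO neutral control for no effect and GW8510 at 10 µM for full effect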
Target sequence (Q00535 whole entry, looked up): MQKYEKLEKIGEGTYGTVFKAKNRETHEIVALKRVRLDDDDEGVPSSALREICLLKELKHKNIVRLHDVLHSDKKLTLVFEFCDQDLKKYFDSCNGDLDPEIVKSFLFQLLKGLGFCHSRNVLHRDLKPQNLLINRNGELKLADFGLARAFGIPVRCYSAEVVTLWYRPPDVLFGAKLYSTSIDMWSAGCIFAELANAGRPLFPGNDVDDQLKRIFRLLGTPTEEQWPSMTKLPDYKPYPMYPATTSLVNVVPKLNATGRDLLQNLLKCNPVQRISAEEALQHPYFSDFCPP
Target sequence (Q15078 whole entry, looked up): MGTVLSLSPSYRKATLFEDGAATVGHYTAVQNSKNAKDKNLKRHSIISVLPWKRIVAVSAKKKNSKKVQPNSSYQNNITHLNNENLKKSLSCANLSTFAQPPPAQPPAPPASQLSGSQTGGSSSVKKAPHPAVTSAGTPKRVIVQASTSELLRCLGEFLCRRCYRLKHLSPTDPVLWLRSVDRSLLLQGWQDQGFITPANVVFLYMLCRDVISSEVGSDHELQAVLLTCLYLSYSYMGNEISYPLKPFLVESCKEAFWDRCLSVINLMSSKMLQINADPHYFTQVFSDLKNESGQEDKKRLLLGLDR
ALR inh: human ALR oxidase inhibition via reduced H2O2 | P55789 | purified ALR, DTT oxidation, H2O2 HRP-luminol luminescence | inhibition, % (concentration not given with the values) | 3.8% of 290,000 active;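 active = mean replicate inhibition above about 79%, with every replicate also reaching it, limit read from the data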
N-glyco inh: N-linked glycosylation inhibition; 0.23% of 360,000 active; AID 588692; D54 ERlucT glycosylation luciferase reporter, 24 h; percent of 100 nM tunicamycin response; reporter increase, % at 12.5 µM;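 active = mean luciferase reporter signal, scaled so untreated is 0 and the glycosylation-blocking control 100, at or above a set limit in every replicate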;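 note: luciferase carries N-glycosylation sites so blocking glycosylation raises the light; 0% = median of neutral control wells and 100% = median of 100 nM tunicamycin wells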
Casp6 inh: caspase-6 (human) enzyme inhibition. purified caspase-6, Z-VEID-R110 cleavage fluorescence. inhibition, % at 12.5 µM. P55212. 0.53% of 350,000 active;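 active = mean inhibition across replicates at least about 35%, with every replicate also reaching that limit, limit read from the data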;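 note: 0% = median of neutral control wells and 100% = no fluorescence left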
Mot1-301 SUMO: SUMOylation pathway inhibition by Mot1-301 growth rescue. S. cerevisiae Mot1-301 growth rescue, ATP luminescence, 38.5C; percent above DMSO median, 100 means doubled. growth rescue, % at 18.8 µM. 1% of 320,000 active. AID 2716;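 active = every valid replicate shows activation above 250% relative to neutral control wells; inactive = the rest, any valid replicate at or below 250%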;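 note: OY570 slx delta 5 strain wells were the positive control but not used for scaling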
* marks the source's active call; other numbers are inactive results; . = no result shown; + = active, no number. This is a sample that favours compounds with a hit; in the whole collection about 3.9% have one here.

SMILES	NSD2 HMT inh	CDK5 p35 inh	ALR inh	N-glyco inh	Casp6 inh	Mot1-301 SUMO
CCOc1ccccc1OCC(=O)Nc1nc2ccccc2[nH]1	0	-1	-10	4	0	-12
C[C@@H]1CCCCO[C@H](CN(C)S(=O)(=O)c2ccc(F)cc2)[C@@H](C)CN([C@H](C)CO)C(=O)c2cc(NC(=O)CCCN(C)C)ccc2O1	.	.	.	.	0	.
O=C(C[C@H]1CC[C@@H](NC(=O)c2ccccc2)[C@@H](CO)O1)NCc1ccc(Oc2ccccc2)cc1	.	.	.	.	0	.
Cc1ccc(S(=O)(=O)NNc2ccccc2)cc1	0	-1	100*	2	4	58
N#Cc1c(NC(=O)CSc2nc(N)cc(=O)[nH]2)sc2c1CCCCCC2	0	-1	4	3	4	-22
COc1cc(/C=N/Nc2ccccn2)ccc1O	-2	1	97*	0	-1	156
C[C@@H]1CN([C@H](C)CO)S(=O)(=O)c2ccc(C#CCN(C)C)cc2O[C@H]1CN(C)C(=O)C1CCCCC1	.	.	.	.	-2	.
O=C(C[C@H]1CC[C@@H]2[C@H](COC[C@@H](O)CN2Cc2cccc(Cl)c2)O1)N1CCCCC1	.	.	.	.	-3	.
O=C(CC(F)(F)F)N1C[C@H]2[C@@H](c3ccccc31)[C@@H](CO)N2C(=O)c1ccncc1	.	.	.	.	0	.
CC(C(=O)N(C)C1CCS(=O)(=O)C1)N1C(=O)/C(=C/c2cccs2)SC1=S (stereo unspecified)	25	1	0	0	7	0
CCOc1ccc(NC(=O)CSc2nncc(=O)n2N)cc1	-5	-4	96*	1	-2	-5
COc1ccccc1NC(=O)N[C@@H]1CC[C@H](CC(=O)N2CCC(Cc3ccccc3)CC2)O[C@@H]1CO	.	.	.	.	1	.
COc1cccc(-c2nc(CS(=O)(=O)CC(=O)NCc3ccc(Cl)cc3)c(C)o2)c1	.	0	-9	0	-1	-5
CC(=O)OCCN1C(=O)c2cccc3cc([N+](=O)[O-])cc(c23)C1=O	.	.	-7	.	.	-13
CCCC(=O)NC(NC(=S)Nc1ccc(S(N)(=O)=O)cc1)C(Cl)(Cl)Cl (stereo unspecified)	-2	1	32	0	.	50
O=C(Nc1ccc2c(c1)nc1n2CCSC1)c1ccccc1	3	3	99*	-12	.	-25
Cc1ccn2c(NC(C)(C)C)c(-c3cccs3)nc2c1	-2	1	99*	0	2	8
CC(=O)Nc1ccc(S[C@@H](CCN2CC[C@H](O)CCC2=O)c2ccccc2)cc1	.	-1	99*	7	2	8
COc1ccccc1C(=O)Nc1ccc2c(c1)C(=O)N(C)[C@@H]1CC[C@H](CC(=O)NCCc3ccncc3)O[C@H]1CO2	.	.	.	.	-2	.
COc1ccc2c(c1)C(=O)N1[C@H]3c4cc(Cl)ccc4OC[C@@H]3[C@H](c3ccccc3)[C@]1(C)C(=O)N2	.	-1	1	38*	.	150
COc1ccc(-c2nc(CSCC(=O)N3CCc4ccccc43)c(C)o2)cc1OC	2	-1	99*	3	.	1
CC(=O)c1ccc(NC(=S)NCCCN2CCOCC2)cc1	-6	0	-11	3	-5	-2
Nn1c(SCC(=O)Nc2cccc(C(F)(F)F)c2)nncc1=O	-2	-1	97*	4	-1	2
Cc1nc2sc(C(c3ccco3)N3CCN(c4ccc(F)cc4)CC3)c(O)n2n1 (stereo unspecified)	.	2	94*	-3	1	3
C[C@H](NC(=O)C[C@@H]1CC[C@@H]2[C@H](COC[C@H](O)CN2C(=O)Nc2ccccc2)O1)c1ccccc1	.	.	.	.	0	.
SMILES	NSD2 HMT inh	CDK5 p35 inh	ALR inh	N-glyco inh	Casp6 inh	Mot1-301 SUMO
NC(=O)/C(=C/c1ccco1)C(N)=S	1	0	3	0	35*	-5
CCc1nnc(NC(=O)CSC(=S)N2CCOCC2)s1	-1	1	-7	-1	0	394
COc1ccc2c(/C=N/NS(=O)(=O)c3ccc(C)cc3)c[nH]c2c1	1	1	89*	-1	0	25
COc1ccc(/C=C/C(=O)c2ccc(O)cc2)cc1	.	2	97*	3	5	-17
C[C@H]1CN([C@@H](C)CO)S(=O)(=O)c2ccc(C3=CCCC3)cc2O[C@@H]1CN(C)Cc1cccc(C(=O)O)c1	.	.	.	.	-1	.
C[C@@H]1CN([C@@H](C)CO)C(=O)c2cc(C#CC3CCCCC3)cnc2O[C@@H]1CN(C)Cc1ccncc1	.	.	.	.	-1	.
CCC(=O)Nc1ccc2c(c1)C(=O)N(C)C[C@@H](OC)[C@H](C)CN[C@@H](C)CO2	.	.	.	.	-8	.
CN1C[C@H]2[C@@H](c3ccccc31)[C@H](CO)N2C(=O)C1CCCCC1	.	.	.	.	-2	.
C[C@H]1CN([C@@H](C)CO)C(=O)c2cccc(NC(=O)c3nc4ccccc4s3)c2O[C@H]1CN(C)S(C)(=O)=O	.	.	.	.	-3	.
C=CCN1CCc2cc(O)c(O)cc2C(c2ccccc2)C1 (stereo unspecified)	.	0	98*	1	.	6
CN(C)c1ccc(NC2=C([N+](=O)[O-])CS(=O)(=O)C2)cc1	.	-3	99*	3	.	-18
Cc1ccc2nc(N3C(=O)C(O)=C(C(=O)c4ccco4)C3c3ccc(O)cc3)sc2c1 (stereo unspecified)	.	-1	.	-1	1	6
COC(=O)c1ccc(C)cc1	.	-1	.	0	-2	.
COc1ccccc1CCC(=O)Nc1ccc(S(=O)(=O)Nc2cc(C)nc(C)n2)cc1	-2	-1	54	-2	-1	-1
COC(=O)C[C@H]1CC[C@@H]2[C@@H](COc3ccc(NC(=O)c4ccc(OC)cc4)cc3C(=O)N2C)O1	.	.	.	.	0	.
COc1ccc([N+](=O)[O-])cc1NC(=O)CSCc1ccccc1C	-2	1	99*	-3	.	8
Cc1cc(NC(=O)CCCS(=O)(=O)c2nc(-c3cccs3)cc(C(F)(F)F)n2)no1	-2	-1	65	-14	2	.
CC(NC(=O)COc1cccc(Br)c1)C(=O)O (stereo unspecified)	-1	-1	-1	3	0	997*
O=S(=O)(Cc1ccccc1)N(O)c1ccccc1	2	-1	99*	3	1	7
Cc1cc2nc3ccc(N(C)C)cc3nc2cc1N	17	1	92*	-15	30	12

High-throughput results from PubChem.
